Compound activity deposited in PubChem BioAssay by Buhrlage Lab, Dana-Farber Cancer Institute and Novartis Institutes for BioMedical Research (Cambridge, Mass).
Sampled rows, rich in hits. Any-hit rate of the full collection: about 11%.
USP28 block: human USP28 deubiquitinase inhibition | 47,000 compounds, 3% hits | Q96RU2 | inhibition, % at 25 µM | purified USP28, Ub-rhodamine cleavage fluorescence, 30 min
USP30 inh: human USP30 deubiquitinase inhibition; Q70CQ3; purified USP30, Ub-rhodamine cleavage fluorescence; inhibition, % at 25 µM; 47,000 compounds, 5.3% hits; AID 1645860
Target sequence (Q70CQ3 whole entry, looked up): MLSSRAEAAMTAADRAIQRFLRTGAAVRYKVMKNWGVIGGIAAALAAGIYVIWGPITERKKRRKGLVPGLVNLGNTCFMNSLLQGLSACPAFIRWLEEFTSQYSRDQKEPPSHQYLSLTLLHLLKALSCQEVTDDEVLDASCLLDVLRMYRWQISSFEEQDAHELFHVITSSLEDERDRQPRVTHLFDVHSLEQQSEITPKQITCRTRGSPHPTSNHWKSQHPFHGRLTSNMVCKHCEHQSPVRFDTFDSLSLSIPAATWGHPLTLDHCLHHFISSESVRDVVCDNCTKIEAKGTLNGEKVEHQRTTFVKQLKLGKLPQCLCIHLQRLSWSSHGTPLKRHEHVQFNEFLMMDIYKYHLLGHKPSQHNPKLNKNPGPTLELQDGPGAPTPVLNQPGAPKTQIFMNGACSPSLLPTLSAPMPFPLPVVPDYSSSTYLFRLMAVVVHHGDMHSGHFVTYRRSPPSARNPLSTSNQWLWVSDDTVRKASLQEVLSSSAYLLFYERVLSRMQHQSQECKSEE
USP17 inh: blocks human USP17 ubiquitin-rhodamine cleavage. A8MUK1. purified USP17, Ub-rhodamine cleavage fluorescence, 3 h. inhibition, % at 50 µM. 47,000 compounds, 6.5% hits
Hits are given with their value. Cut-off read from the data, not from the text of the source: active = inhibition above about 30%; inactive = the rest.

Results for COC(=O)c1ccc(CSc2nnc(CNC(=O)COc3ccc(Cl)cc3)o2)o1 ?
USP28 block: inactive; USP30 inh: inactive; USP17 inh: inactive

What do the screens show for `O=C(NCc1ccccn1)c1nc(-c2cn(-c3ccc(Cl)cc3)nn2)no1`?
USP28 block: inactive; USP30 inh: inactive; USP17 inh: inactive

What do the screens show for `c1cncc(CN2CCC[C@H]2c2nc(-c3ccc(-n4ccnc4)nc3)no2)c1`?
USP28 block: inactive; USP30 inh: inactive; USP17 inh: 41

How did CC1OC2CC(O)C1(O)C1=C2C(=O)c2c(O)c3c(c(O)c2C1=O)[C@H](C)O[C@H]1CC(=O)O[C@@H]31 (some centres undefined) do in these assays?
USP28 block: inactive; USP30 inh: inactive; USP17 inh: 56

How did CC(C)n1nccc1-c1nccnc1CC1CCN(C(=O)C(C)(C)C)CC1 do in these assays?
USP28 block: inactive; USP30 inh: inactive; USP17 inh: inactive

Results for O=C(CCc1nnc2n(Cc3ccccc3)c(=O)c3ccccc3n12)N1CCN(c2ccccn2)CC1 ?
USP28 block: inactive; USP30 inh: 60.1; USP17 inh: 34.8

Results for COc1ccc(C)cc1NC(=O)NCCc1cn(C)c2ncccc12 ?
USP28 block: inactive; USP30 inh: inactive; USP17 inh: inactive

How did COc1ccc(CCNC(=O)c2ccc3c(c2)N(Cc2ccc(F)cc2)C(=O)c2ccccc2S3=O)cc1OC (centres undefined) do in these assays?
USP28 block: inactive; USP30 inh: inactive; USP17 inh: inactive

What do the screens show for `O=C(N[C@H]1CCCc2ccccc21)c1cc(-c2ccco2)on1`?
USP28 block: inactive; USP30 inh: inactive; USP17 inh: 47

What do the screens show for `Cc1noc(-c2csc(C(=O)NCc3ccccc3Cl)n2)n1`?
USP28 block: inactive; USP30 inh: inactive; USP17 inh: inactive

Results for COc1ccc(C2C3=C(CC(c4ccc(C)cc4)CC3=O)Nc3ccccc3N2C(=O)c2ccccc2)cc1 (centres undefined) ?
USP28 block: inactive; USP30 inh: inactive; USP17 inh: inactive

Results for O=C1c2ccccc2C2c3[nH]c4ccccc4c3C(c3ccc4c(c3)OCO4)CN12 (centres undefined) ?
USP28 block: inactive; USP30 inh: inactive; USP17 inh: 33

How did O=C(NCc1ccccn1)c1ccc(-c2ccc(N3CCSCC3)nc2)cc1 do in these assays?
USP28 block: 32.7; USP30 inh: 82.3; USP17 inh: 59.6

What do the screens show for `Cc1ccc(NC(=O)COc2ccc3oc4c(c3c2)CCCC4)cc1`?
USP28 block: inactive; USP30 inh: 37.6; USP17 inh: inactive

What do the screens show for `CN1C(=O)COc2ccc(NC(=O)c3cc4ccccc4oc3=O)cc21`?
USP28 block: inactive; USP30 inh: inactive; USP17 inh: inactive

How did COc1ccc(NC(=O)C(=O)NCc2cccnc2)c(OC)c1 do in these assays?
USP28 block: inactive; USP30 inh: inactive; USP17 inh: inactive

How did Cc1ccc(S(=O)(=O)NCCn2ccc3ccccc32)cc1 do in these assays?
USP28 block: inactive; USP30 inh: inactive; USP17 inh: inactive

How did Cc1ccc2c(c1)-c1c(c(C(=O)N3CCN(c4ccccc4)CC3)nn1C)CS2 do in these assays?
USP28 block: inactive; USP30 inh: inactive; USP17 inh: inactive

How did CCOC(=O)c1cc(C#N)c(NCc2ccccc2OC)nc1-c1ccccc1 do in these assays?
USP28 block: inactive; USP30 inh: inactive; USP17 inh: inactive

How did CCC(C)n1c(-c2ccccc2F)nc2nc3ccccc3nc21 (centres undefined) do in these assays?
USP28 block: 37; USP30 inh: 35; USP17 inh: inactive

What do the screens show for `COc1ccccc1N1CCN(C(=O)c2[nH]c3ccccc3c2NC(=O)c2ccc(Cl)cc2)CC1`?
USP28 block: inactive; USP30 inh: inactive; USP17 inh: inactive

What do the screens show for `CCOC(=O)C1(Cc2cc(-c3ccccc3C)no2)CCCN(Cc2cncn2C)C1` (centres undefined)?
USP28 block: inactive; USP30 inh: inactive; USP17 inh: inactive

Results for O=C(COC(=O)c1ccc(Cl)cc1)Nc1ccc2[nH]c(=O)[nH]c2c1 ?
USP28 block: 31; USP30 inh: 74; USP17 inh: inactive

What do the screens show for `COc1ccc(-c2nnc(SCC(=O)Nc3ccc4[nH]c(=O)[nH]c4c3)n2C)cc1`?
USP28 block: inactive; USP30 inh: inactive; USP17 inh: inactive

What do the screens show for `O=C(/C=C/c1ccc(F)cc1)Nc1ccc2c(c1)OCCO2`?
USP28 block: 86; USP30 inh: inactive; USP17 inh: inactive

What do the screens show for `CCCCCCCc1cc(O)cc(O)c1`?
USP28 block: 77; USP30 inh: inactive; USP17 inh: inactive

Results for COc1cc(NC(=O)C2Cc3ccccc3CN2C(=O)c2ccco2)cc(OC)c1OC (centres undefined) ?
USP28 block: inactive; USP30 inh: inactive; USP17 inh: inactive

How did CC(C)(C)C(=O)N1CCc2[nH]nc(-c3ccc(F)cc3)c2C1 do in these assays?
USP28 block: inactive; USP30 inh: inactive; USP17 inh: inactive

Results for Cc1ccc2cnn(CC(=O)N3CCc4ccccc43)c2c1 ?
USP28 block: inactive; USP30 inh: inactive; USP17 inh: inactive

What do the screens show for `O=C(CCC(=O)N1CCOCC1)NC1C2CC3CC(C2)CC1C3` (centres undefined)?
USP28 block: inactive; USP30 inh: inactive; USP17 inh: inactive

What do the screens show for `O=C(NCCCN1CCOCC1)c1cc2ccccn2n1`?
USP28 block: inactive; USP30 inh: inactive; USP17 inh: inactive

How did COc1ccc(Nc2nc(C(=O)NCc3ccc4c(c3)OCO4)cc3occc23)cc1 do in these assays?
USP28 block: inactive; USP30 inh: inactive; USP17 inh: 63

What do the screens show for `O=c1cc(CN2CCCC2c2ccc3c(c2)OCCCO3)nc2sccn12` (centres undefined)?
USP28 block: inactive; USP30 inh: inactive; USP17 inh: inactive

Results for O=S(=O)(NNc1nc2ccccc2nc1C(F)(F)F)c1ccc(Br)cc1 ?
USP28 block: inactive; USP30 inh: 36; USP17 inh: inactive

How did CC(=O)N1Cc2ccccc2OC2(CCCN(Cc3cccnc3)C2)C1 (centres undefined) do in these assays?
USP28 block: inactive; USP30 inh: inactive; USP17 inh: inactive

What do the screens show for `CC1CCN(c2ccc3nnc(CCC(=O)N4CCCC4)n3n2)CC1`?
USP28 block: inactive; USP30 inh: inactive; USP17 inh: inactive

How did O=C1COc2ccc(C(=O)c3ccccc3C(=O)NC3CC3)cc2N1 do in these assays?
USP17 inh: inactive

What do the screens show for `CCN(C(=O)c1cccc(Cn2ccnc2C)c1)[C@H]1C[C@@H](c2ccccc2)OC2(CCNCC2)C1`?
USP28 block: inactive; USP30 inh: inactive; USP17 inh: inactive

How did CCN(C(=O)c1cccc(-n2nc(C)cc2C)c1)[C@H]1C[C@@H](c2ccccc2)OC2(CCNCC2)C1 do in these assays?
USP28 block: inactive; USP30 inh: 34; USP17 inh: inactive

How did CCn1c(=O)c(C(=O)NCc2ccccc2F)nc2cccnc21 do in these assays?
USP28 block: inactive; USP30 inh: inactive; USP17 inh: inactive

What do the screens show for `c1coc(-c2cc3nc(NCCCn4ccnc4)ccn3n2)c1`?
USP28 block: inactive; USP30 inh: inactive; USP17 inh: 46

How did COc1ccc(OCn2ccc(C(=O)Nc3cnn(C)c3C)n2)cc1 do in these assays?
USP28 block: inactive; USP30 inh: inactive

How did C[C@@H]1/C=C/CC/C=C/C(=O)[C@H](C)[C@@H]2CC[C@@H](C)[C@@](O)(O2)C(=O)C(=O)N2CCCC[C@H]2C(=O)O[C@H]([C@H](C)C[C@@H]2CC[C@@H](O)[C@H](O)C2)CC1 do in these assays?
USP28 block: 97.4; USP30 inh: 92.6; USP17 inh: 82.0

What do the screens show for `COc1ccc(NC(=O)c2ccc(S(C)(=O)=O)cc2Cl)cc1`?
USP28 block: 46.1; USP30 inh: inactive; USP17 inh: inactive
